The results in this text go back to PubChem BioAssay (NCATS).

Records with an inconclusive call do not appear. Where a call stands in place of a potency, no number is given. A number with no mark means an inactive call. The source made the active and inactive calls. The call rests on the fitted dose curve; in most records, active means well fitted inhibition curve with a large enough effect; inconclusive means small, poorly fitted or top-dose-only effect; inactive means flat fitted curve, though single readings scatter.
Potency means the concentration at half of the fitted maximal effect.

Phospholipid hydroperoxide glutathione peroxidase GPX4 (Homo sapiens), sequence (P36969 whole entry, looked up): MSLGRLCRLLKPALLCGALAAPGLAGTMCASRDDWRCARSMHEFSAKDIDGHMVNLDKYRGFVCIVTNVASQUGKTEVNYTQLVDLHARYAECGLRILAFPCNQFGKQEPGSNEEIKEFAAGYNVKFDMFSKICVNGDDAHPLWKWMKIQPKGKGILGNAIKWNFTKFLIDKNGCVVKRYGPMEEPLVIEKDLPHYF

For the assay, the target named is Phospholipid hydroperoxide glutathione peroxidase GPX4 (Homo sapiens) (UniProt P36969). In words: Primary qHTS Assay for Inhibitors of Recombinant Selenoprotein Glutathione Peroxidase 4 (GPX4) (AID 1845192). Further: nearly all actives have a fitted effect of over 65% in size. To be noted: recombinant GPX4, GR-coupled NADPH fluorescence, 15 min; series mostly up to 50 µM. From the text:
Assay Provider: Elias S.J. Arner MD PhD.
Department of Medical Biochemistry and Biophysics
Karolinska Institutet, Solna, Stockholm, Sweden
Selenoprotein glutathione peroxidases (GPX), like the ubiquitously expressed GPX1 and the ferroptosis modulator GPX4, enact their antioxidant activities by reducing hydroperoxides using glutathione. […] GPX1 and GPX4 inhibitors have thus shown promise as anti-cancer agents. Existing inhibitors are often promiscuous, or modulate GPX activity only indirectly, so novel direct inhibitors identified through screening against GPX1 and GPX4 could be valuable. Here, we developed optimized glutathione reductase (GR)-coupled GPX assays for the biochemical high-throughput screen (HTS) of almost 12,000 compounds with known mechanisms of action. Initial hits were triaged using a GR counter-screen, assessed for isoform specificity using a separate GPX2 assay, and were assessed for general selenocysteine-targeting activity using a thioredoxin reductase (TXNRD1) assay. With this suite of assays, we identified novel GPX1/GPX2- and GPX4-specific inhibitors and can here present a validated pipeline for future discovery research for selenoprotein-targeting agents.
SEQUENCE No. (e.g., 1, 2, 3, etc.); […] (e.g., Cells, Incubation, Reagent, etc.); VALUE; DESCRIPTION.
1; Reagent 1; 3 uL; 333.33 nM GPx4 enzyme or no enzyme control in 1536-well, black, solid Greiner assay plate.
2; Compound; 25 nL; Kalypsis pin tool (Wako USA) equipped with a 1536-well pin head.
3; Incubation; 30 min; room temperature.
4; Reagent 2; 1 uL; 500 nM GR, 5 mM GSH, 2.5 mM NADPH solution
5; Reagent 3; 1 uL; 2.5 mM CHP in 50% EtOH.
6; Detection; Fluorescence; ViewLux microplate reader, excitation 340 nm and emission 450 nm.
7; Incubation; 15 min; room temperature.
8; Detection; Fluorescence; ViewLux microplate reader, excitation 340 nm and emission 450 nm.
NOTES (numbers refer to Sequence numbers above)
1. 3 µL of 333.33 nM GPX4 and 0.016% BSA in assay buffer (50 mM Tris-HCl, 2 mM EDTA (pH 7.5), 150 mM NaCl) was added to columns 3-48 of 1536-well plates using a BioRAPTR Flying Reagent Dispenser (Let's Go Robotics (LGR), Carlsbad, CA). A no-enzyme control (0.01% BSA in TES assay buffer) was added to columns 1-2.
2. 25 nL, library and DMSO controls were added to each well with a pin tool (Kalypsys).
3. The assay plates were incubated for 30 minutes at room temperature.
4. 1 µL of master mix (500 nM glutathione reductase (GR), 5 mM reduced glutathione (GSH), 2.5 mM NADPH in assay buffer) was added.
5. 1 µL of cumene hydroperoxide (CHP) ([2.5 mM] in 50% EtOH) was then added within 5 minutes to initiate the reaction. Final concentrations were: 200 nM GPX4, 1 mM GSH, 0.5 mM CHP, 0.5 mM NADPH, 100 nM GR, 0.01% BSA.
6. Initial fluorescence readout (t=0) at 340/450 nm was measured using a ViewLux multimodal detector (PerkinElmer, Waltham, MA).
8. Endpoint fluorescence readout (t=15) at 340/450 nm was measured 15 min after room temperature incubation.
A general note: Quantitative high-throughput screening tests each substance at several concentrations.
For `CC(C)(C)C(=O)N1N=CC[C@H]1c1ccccc1`, the Potency entry is “inactive”.

Regarding `O=C(/C=C/C#Cc1cccc(NS(=O)(=O)c2ccccc2)c1)NO`, the Potency result was “inactive”.

For `COc1ccc(CNC(=O)c2cc(-c3cncc(Cl)c3)cnc2-c2ccccn2)nc1OC`, the Potency result is “inactive”.

Take `Cc1c(CN2CCN(C(=O)[C@H](C)O)CC2)sc2c(N3CCOCC3)nc(-c3cnc(N)nc3)nc12`: the Potency result is “inactive”.

`Cn1ncc(NC(=O)c2nc(-c3c(F)cccc3F)sc2N)c1N1CC[C@@H](N)[C@H](F)CC1`: the Potency result is “inactive”.

In the case of `CCN(CC)CCNC(=O)c1c(C)[nH]c(/C=C2/C(=O)Nc3ccc(-c4csc(-c5ccccc5)n4)cc32)c1C`, the Potency result is “inactive”.

As to `CCS(=O)(=O)c1ccc2oc(-c3ccc4ccccc4c3)nc2c1`, the Potency entry is “inactive”.

In the case of `Nc1cccc2c1CN([C@H]1CCC(=O)NC1=O)C2=O`, the Potency entry is “inactive”.

In the case of `COc1ccc(C(=O)N2CCN(c3ccc4c(c3)CCC(=O)N4)CC2)cc1OC`, the Potency entry was “inactive”.

As to `COc1nc(OCc2cccc(-c3ccccc3)c2C)ccc1CNCCNC(C)=O`, the Potency entry was “inactive”.

Consider `C[C@H]1CNCCCN1S(=O)(=O)c1cccc2cncc(F)c12`, for which the Potency result was “inactive”.

Consider `C/C(=N\NC(=S)N1CCC1)c1ccccn1`, for which the Potency result is “inactive”.

In the case of `C=C1C(=O)O[C@@H]2[C@H]3C(C)=CC[C@@]34O[C@@]4(C)CC[C@@H]12`, the Potency result was “inactive”.

For `CCOCOC[C@H](C[C@H](C)C(=O)NO)NC(=O)c1ccc(Oc2ccccc2)cc1`, the Potency result was “inactive”.

For `O=C(/C=C\n1cnc(-c2cc(C(F)(F)F)cc(C(F)(F)F)c2)n1)NNc1cnccn1`, the Potency entry was “inactive”.

In the case of `CC(=O)[C@]1(N)Cc2c(O)c3c(c(O)c2[C@@H](O[C@H]2C[C@H](O)[C@H](O)CO2)C1)C(=O)c1ccccc1C3=O`, the Potency result was “inactive”.

`OC1CCC(Oc2cccc3cnc(Nc4ccc5nc[nH]c5c4)nc23)CC1` (stereo not given): the Potency entry is “inactive”.

As to `Cc1c[nH]c2nc(Nc3ccc(N4CCN(C)CC4)c(F)c3)nc(-c3cccc(CC#N)c3)c12`, the Potency entry is “inactive”.

In the case of `CN1CCN(C(=O)[C@H]2[C@@H](C(=O)O)[C@H]3CC[C@@H]2O3)CC1`, the activity change, negative = inhibition was 3.36% [at 9.73 µM].

In the case of `Cc1nnn(C)c1-c1cnc2c3ccc(C(C)(C)O)cc3n([C@H](c3ccccc3)C3CCOCC3)c2c1`, the Potency was 16.1 µM (active).

For the molecule `CC(C)n1c(=O)cc(N[C@@H](C)c2ccccc2)[nH]c1=O`, the Potency result is “inactive”.

Turning to `COc1cccc2c1C(=O)c1c(O)c3c(c(O)c1C2=O)C[C@@](O)(/C(CO)=N/NC(=O)CCCCCN1C(=O)C=CC1=O)C[C@@H]3O[C@H]1C[C@H](N)[C@H](O)[C@H](C)O1`, the Potency entry is “inactive”.

For `Clc1cccc(-c2ccc(-c3nnc(CCCc4ccc5cccnc5n4)o3)cc2)c1`, the Potency result is “inactive”.

As to `Cc1cc2cc(Oc3ccnc(Nc4cccc(CS(=O)(=O)NCCN(C)C)c4)n3)ccc2[nH]1`, the Potency entry was “inactive”.

As for `Cc1cnc(NC(=O)c2cc(Oc3cnc(C(=O)N(C)C)nc3)c3cc(C)oc3c2)cn1`, the Potency result is “inactive”.

In the case of `OC1CCC([C@H](O)C[C@H]2c3c(F)cccc3-c3cncn32)CC1` (stereo not given in full), the Potency result is “inactive”.

In the case of `O=c1oc2c(C3OCCCO3)c(O)ccc2c2c1CNCC2`, the Potency is 14.3 µM (active).

As to `Fc1cccc(-n2cnc3c(NCc4nc5c(F)c(F)ccc5[nH]4)nc(N4CCOCC4)nc32)c1`, the Potency result was “inactive”.

`Cc1cc(O)c(-c2ccc([C@@H](C)CN)cc2)c2c1[nH]c(=O)c1sccc12`: the Potency result is “inactive”.

`C=C1CCC2[C@](C)(CO)C(O)CC[C@]2(C)C1C/C=C1/C(=O)OCC1O` (stereo not given in full): the Potency result was “inactive”.

As to `O=C(NO)c1cnc(NC2(c3cccc(F)c3)CCCCC2)nc1`, the Potency result was “inactive”.

In the case of `COc1ccc2[nH]c(C(=O)N3CCC(CC(C)(C)O)CC3)cc2c1`, the Potency result is “inactive”.

For `CN(C)C/C=C/C(=O)Nc1cc2c(Nc3ccc(F)c(Cl)c3)ncnc2cc1O[C@H]1CCOC1`, the Potency result is “inactive”.

For the molecule `COc1cc(OCc2cccc(-c3ccccc3)c2C)cc(OC)c1CN1CCCC[C@H]1C(=O)O`, the Potency entry is “inactive”.

In the case of `COc1cc(-c2cn(C)c(=O)c3cnccc23)c(OC)cc1CN(C)C`, the Potency result is “inactive”.

Take `Cc1nc(NC(=O)N2CCC[C@H]2C(N)=O)sc1-c1csc(C(C)(C)C)n1`: the Potency result was “inactive”.

Consider `C=CC(=O)N1CC/C(=C\c2ccc(F)c([N+](=O)[O-])c2)C(=O)/C(=C/c2ccc(F)c([N+](=O)[O-])c2)C1`, for which the Potency result is “inactive”.

With `C=CC(=O)N1C[C@H](Nc2ncnc3[nH]ccc23)CC[C@@H]1C`, the Potency result was “inactive”.

Turning to `C[C@H](NC(=O)/C(C#N)=C/c1cccc(Br)n1)c1ccccc1`, the Potency result is “inactive”.

`CN[C@@H](C)C(=O)N[C@H](C(=O)N1CCC[C@H]1C(=O)Nc1snnc1-c1ccccc1)C1CCCCC1`: the Potency entry was “inactive”.
